# Reference: PubChem BioAssay (NCI)
# This is part of a sample that, as a whole, favours compounds with a hit. Of some 83,000 tested, about 20% had one in any assay.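 Percent growth is the endpoint: 0 to 100 indicates growth inhibition (40 means 60% inhibition), 0 means no net growth, and negative values indicate cell death.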 Values without a mark were called inactive. Activity calls are given as the source filed them. Rule for the calls: active = growth percent below 10; inactive = the rest.
# Tests used:
# Assay in all cases: NCI-60 one-dose screen, 48 h (100 = growth as untreated, 0 = no growth, -100 = all killed)
# Settings in all cases: 10 µM
# NCI-H23 lung = system: NCI-H23 lung
# NCI-H226 lung = system: NCI-H226 lung
# NCI-H322M lung = system: NCI-H322M lung
# HOP-62 NSCLC = system: HOP-62 NSCLC
# NCI-H460 lung = system: NCI-H460 lung
# HOP-92 NSCLC = system: HOP-92 NSCLC
# NCI-H522 lung = system: NCI-H522 lung
# A549/ATCC NSCLC = system: A549/ATCC NSCLC
# 786-0 renal = system: 786-0 renal
# COLO 205 colon = system: COLO 205 colon
SMILES,growth (NCI-H23 lung),growth (NCI-H226 lung),growth (NCI-H322M lung) [%],growth (HOP-62 NSCLC),growth (NCI-H460 lung),growth (HOP-92 NSCLC),growth (NCI-H522 lung),growth (A549/ATCC NSCLC),growth (786-0 renal),growth (COLO 205 colon)
Cc1cc(Nc2cccc(F)c2)nc(NCc2ccccc2)n1,-2.43% (active),40.4%,63.2,70.5%,6.63% (active),-2.56% (active),6.89% (active),16.2%,45.7%,8.24% (active)
COc1ccc2nc(NC(=O)Nc3c(F)cccc3F)sc2c1,105%,94%,99.5,106%,99.3%,93.1%,96.8%,96.3%,94.3%,125%
Cc1cccc2c(Nc3ccc(NS(C)(=O)=O)cc3)c3ccc([N+](=O)[O-])cc3nc12,-17.6% (active),-20.8% (active),36.4,14%,-34.6% (active),-16.7% (active),-68.3% (active),1.51% (active),5.57% (active),34.9%
Cc1cn(C(=O)/C(Cl)=C(/Cl)C(=O)O)c2ccccc12,96.7%,97.6%,128,88%,114%,80.4%,110%,111%,116%,91.7%
COc1ccc(-c2nnc(N3CCN(C(=O)CN4CCN(c5ccc(Cl)cc5)CC4)CC3)nc2-c2ccc(OC)cc2)cc1,68.1%,73.6%,92.7,88.4%,46.8%,80.3%,69.8%,58.8%,70.8%,59.2%
O=C(O)c1ccc(CNc2ccc(C(=O)CCl)cc2)cc1,116%,97.2%,102,98.5%,103%,77.4%,-41.9% (active),94.9%,109%,97.3%
COc1cc(C2C=C(c3ccc(Cl)c(Cl)c3)N=C3SC(C)=CN32)cc(OC)c1OC (stereo not given),79.5%,50.5%,81.8,91.1%,77.5%,81.9%,57.2%,83.8%,85.6%,81.3%
CCC(O)c1ccc(Br)cc1NC(=O)c1cccc(Cl)c1 (stereo not given),28%,-1.35% (active),29.4,28%,3.22% (active),48.6%,24.2%,4.24% (active),18.1%,93.9%
C=CCc1cc(Nc2c3ccc(Cl)cc3nc3ccc(OC)cc23)cc(CN(CC)CC)c1O,-0.558% (active),26.3%,49.5,9.37% (active),4.5% (active),-20.5% (active),-5.89% (active),13.3%,12.3%,-83.9% (active)
O=[N+]([O-])c1ccc2c(c1)Cc1cc(I)ccc1-2,99.4%,97.7%,104,113%,98.4%,89.4%,95.7%,94.7%,90%,108%
CC1(C)CNC(=O)N1,104%,92.8%,109,92.6%,106%,87%,83.9%,93.3%,94.3%,101%
O=CNc1c(Cl)cc2c(c1Cl)Cc1cc([N+](=O)[O-])ccc1-2,58.3%,90.1%,78,67.6%,31.4%,60.6%,44.7%,38.4%,109%,34.4%
CCN(CC)c1ccc(/C=C/C2=[N+](C)c3ccccc3C2(C)C)c(C)c1,11.1%,17.7%,27.6,5.39% (active),2.94% (active),-19.5% (active),-14.4% (active),9.85% (active),13.1%,-58.4% (active)
COc1ccc(CCc2nc3cc(-c4c(C)noc4C)ccc3n2CCN2CCOCC2)cc1,49.5%,48.3%,75.8,40.2%,30.4%,-7.34% (active),12%,26.4%,60.8%,5.86% (active)
COc1ccc(S(=O)(=O)Nc2cc(/C=C\c3cc(OC)c(OC)c(OC)c3)ccc2OC)cc1,27.6%,11.8%,23.8,48.7%,5.27% (active),12.7%,-27.9% (active),18%,19%,-59.2% (active)
NC(=O)C1CCCN(Cc2c[nH]c3ccccc23)C1 (stereo not given),95.8%,84.5%,98.5,91.1%,106%,96.2%,84.6%,96.4%,105%,104%
COc1ccc(-c2nc3sc(-c4ccccc4)c(-c4ccccc4)n3c2/C=C/c2ccc(F)cc2)cc1,97%,107%,103,95.9%,92.9%,94.5%,106%,83.8%,100%,99.6%
O=[N+]([O-])c1ccc(-c2nc(Cl)c3c(n2)CCCC3)o1,88.5%,63.6%,102,64%,34%,85.2%,-41.3% (active),83%,107%,68.5%
CCOC(=O)[C@@H](Cc1ccccc1)NC(=O)c1[nH]c2ccc(Cl)cc2c(=O)c1C,99.7%,107%,97.7,92.3%,103%,100%,71.8%,84.1%,97.4%,111%
COc1ccc(/C=C2\CCC3C(CCCC34OCCO4)C2=O)cc1 (stereo not given),94.2%,97.8%,79.5,99.3%,105%,92.3%,-1.7% (active),89.7%,96.2%,94.5%
COc1cc(-c2cc(-c3cc(OC)c(OC)c(OC)c3)nc3nc(N)[nH]c(=O)c23)ccc1Oc1ccnc2cc(Cl)ccc12,42.1%,76%,37.5,29.8%,13.8%,6.33% (active),29.9%,32.3%,51.4%,105%
O=c1cc(CSc2nnc(-c3ccccc3)n2-c2ccc(F)cc2)c2ccc3ccccc3c2o1,83.6%,81.4%,91.8,92.8%,100%,83.5%,74.1%,99.2%,102%,91.3%
O=C(O)CCCCSCCCCC(=O)O,103%,93.4%,109,95.8%,113%,96.8%,83.3%,90.9%,101%,113%
Nc1c(CNCc2nnn(Cc3ccccc3)c2N)nnn1Cc1ccccc1,103%,100%,100,98.9%,103%,90.3%,102%,101%,102%,114%
O=C(/C=C/c1ccc(Cl)cc1)c1ccc(Br)cc1,94.6%,108%,91.2,97.2%,109%,111%,82.6%,102%,81.1%,110%
O=C(OCc1ncc(-c2ccc(C(F)(F)F)cc2)c(NC2CCCCCC2)n1)c1c(F)c(F)c(F)c(F)c1F,63.1%,77.7%,87.6,83.5%,63.5%,6.29% (active),38.4%,48.9%,74.3%,59.2%
COc1cc(CSc2nc3ccc(C)cc3c(=O)n2-c2ccccc2)cc(OC)c1OC,22%,48.3%,47.4,37.8%,20.2%,67.9%,8.32% (active),39.3%,37.6%,-24.2% (active)
